PubChem BioAssay AID1159580 (chemical genetic matrix, 2015)
Screen size: about 5,500 compounds; about 2,000 (36%) were called active. Roughly 18% stayed inconclusive and do not appear here. Rule as the data show it: active = normalized growth mostly below about 0.91 (no sharp cut-off); inconclusive = no clear call, values can overlap the other calls; inactive = mostly above about 0.92. The list shows a part of the results.

Assay: chemical genetic growth profiling, strain panel (AID 1159580);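 also: tested at 20 µM; growth read once vehicle control cultures reached saturation at 30 °C; 1 = growth at the plate median or of vehicle wells; lower values mean less growth of the strain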
Conditions: growth OD

Measured: normalized growth

CC(=O)O[C@H]1C[C@@H](OC(C)=O)C(C)(C)C2CC(=O)[C@]3(C)C(CC[C@@]4(C)[C@H](c5ccoc5)OC(=O)[C@H]5O[C@]543)[C@]21C (some centres not stated)
inactive: S. cerevisiae deletion strains, locus YJR075W, strain HOC1, active compounds read low 1.01 | S. cerevisiae deletion strains, locus YKL009W, strain mrt4, active compounds read low 0.974 | S. cerevisiae deletion strains, locus YKL068W, active compounds read low 1.01 | S. cerevisiae deletion strains, locus YKL085W, strain MDH1 (second series), active compounds read low 1.01 | S. cerevisiae deletion strains, locus YKL085W, strain MDH1, active compounds read low 1.01 | S. cerevisiae deletion strains, locus YKL160W, strain elf1, active compounds read low 0.998 | S. cerevisiae deletion strains, locus YKL190W, strain CNB1, active compounds read low 0.998 | S. cerevisiae deletion strains, locus YKR001C, strain vps1, active compounds read low 1.03 | S. cerevisiae deletion strains, locus YKR026C, strain gcn3, active compounds read low 0.993 | S. cerevisiae deletion strains, locus YKR091W, strain srl3, active compounds read low 0.991 | S. cerevisiae deletion strains, locus YLL001W, strain dnm1, active compounds read low 0.99 | S. cerevisiae deletion strains, locus YLL026W, active compounds read low 0.996 | S. cerevisiae deletion strains, locus YLL041C, strain sdh2, active compounds read low 0.982 | S. cerevisiae deletion strains, locus YLR027C, strain aat2, active compounds read low 0.988 | S. cerevisiae deletion strains, locus YLR039C, strain RIC1, active compounds read low 1 | S. cerevisiae deletion strains, locus YLR058C, strain SHM2, active compounds read low 1.01 | S. cerevisiae deletion strains, locus YLR102C, strain apc9, active compounds read low 1 | S. cerevisiae deletion strains, locus YLR113W, strain HOG1, active compounds read low 1.01 | S. cerevisiae deletion strains, locus YLR221C, strain rsa3, active compounds read low 1 | S. cerevisiae deletion strains, locus YLR258W, strain gsy2, active compounds read low 1 | S. cerevisiae deletion strains, locus YLR262C, strain YPT6 (second series), active compounds read low 0.982 | S. cerevisiae deletion strains, locus YLR262C, strain YPT6, active compounds read low 1.07 | S. cerevisiae deletion strains, locus YLR268W, strain sec22, active compounds read low 0.998 | S. cerevisiae deletion strains, locus YLR320W, strain mms22, active compounds read low 1.01 | S. cerevisiae deletion strains, locus YLR342W, strain FKS1 (second series), active compounds read low 1.01 | S. cerevisiae deletion strains, locus YLR342W, strain FKS1, active compounds read low 0.994 | S. cerevisiae deletion strains, locus YLR357W, strain rsc2, active compounds read low 0.989 | S. cerevisiae deletion strains, locus YLR370C, strain arc18, active compounds read low 0.998 | S. cerevisiae deletion strains, locus YLR371W, strain rom2, active compounds read low 0.985 | S. cerevisiae deletion strains, locus YLR384C, strain iki3, active compounds read low 0.984 | S. cerevisiae deletion strains, locus YLR418C, strain cdc73, active compounds read low 1.03 | S. cerevisiae deletion strains, locus YML016C, strain PPZ1, active compounds read low 0.996 | S. cerevisiae deletion strains, locus YML032C, strain rad52, active compounds read low 1.01 | S. cerevisiae deletion strains, locus YML120C, strain ndi1, active compounds read low 0.99 | S. cerevisiae deletion strains, locus YML124C, strain tub3, active compounds read low 1 | S. cerevisiae deletion strains, locus YMR058W, strain fet3, active compounds read low 0.978 | S. cerevisiae deletion strains, locus YMR078C, strain ctf18, active compounds read low 0.996 | S. cerevisiae deletion strains, locus YMR125W, strain sto1, active compounds read low 0.98 | S. cerevisiae deletion strains, locus YMR129W, active compounds read low 0.994 | S. cerevisiae deletion strains, locus YMR205C, strain PFK2, active compounds read low 0.992 | S. cerevisiae deletion strains, locus YMR223W, strain ubp8, active compounds read low 1.01 | S. cerevisiae deletion strains, locus YMR231W, strain pep5, active compounds read low 0.978 | S. cerevisiae deletion strains, locus YMR263W, strain SAP30, active compounds read low 1.02 | S. cerevisiae deletion strains, locus YMR307W, strain GAS1, active compounds read low 1.03 | S. cerevisiae deletion strains, locus YNL067W, strain RPL9B, active compounds read low 1.03 | S. cerevisiae deletion strains, locus YNL071W, strain lat1, active compounds read low 0.992 | S. cerevisiae deletion strains, locus YNL128W, strain TEP1, active compounds read low 0.988 | S. cerevisiae deletion strains, locus YNL153C, strain GIM3, active compounds read low 1.02 | S. cerevisiae deletion strains, locus YNL183C, strain NPR1, active compounds read low 0.941 | S. cerevisiae deletion strains, locus YNL209W, strain ssb2, active compounds read low 0.987 | S. cerevisiae deletion strains, locus YNL233W, strain BNI4, active compounds read low 1.02 | S. cerevisiae deletion strains, locus YNL248C, strain rpa49, active compounds read low 0.981 | S. cerevisiae deletion strains, locus YNL250W, strain rad50, active compounds read low 1.03 | S. cerevisiae deletion strains, locus YNL271C, strain bni1, active compounds read low 1 | S. cerevisiae deletion strains, locus YNL298W, strain CLA4, active compounds read low 1.02 | S. cerevisiae deletion strains, locus YNL307C, strain MCK1, active compounds read low 1.02 | S. cerevisiae deletion strains, locus YNL322C, strain KRE1 (second series), active compounds read low 0.994 | S. cerevisiae deletion strains, locus YNR049C, strain mso1, active compounds read low 0.987 | S. cerevisiae deletion strains, locus YNR052C, strain pop2, active compounds read low 1.02 | S. cerevisiae deletion strains, locus YOL012C, strain htz1 1 | S. cerevisiae deletion strains, locus YOL147C, strain pex11, active compounds read low 1.01 | S. cerevisiae deletion strains, locus YOR001W, strain rrp6, active compounds read low 0.986 | S. cerevisiae deletion strains, locus YOR061W, strain CKA2, active compounds read low 0.991 | S. cerevisiae deletion strains, locus YOR069W, strain VPS5, active compounds read low 1 | S. cerevisiae deletion strains, locus YOR070C, strain gyp1, active compounds read low 1.01 | S. cerevisiae deletion strains, locus YOR080W, strain dia2, active compounds read low 1 | S. cerevisiae deletion strains, locus YOR083W, strain WHI5, active compounds read low 0.995 | S. cerevisiae deletion strains, locus YOR106W, strain vam3, active compounds read low 1 | S. cerevisiae deletion strains, locus YOR136W, strain idh2, active compounds read low 1.01 | S. cerevisiae deletion strains, locus YOR144C, strain elg1, active compounds read low 1.01 | S. cerevisiae deletion strains, locus YOR184W, strain ser1, active compounds read low 0.996 | S. cerevisiae deletion strains, locus YOR231W, strain MKK1, active compounds read low 0.981 | S. cerevisiae deletion strains, locus YOR265W, strain rbl2, active compounds read low 0.99 | S. cerevisiae deletion strains, locus YOR270C, strain vph1, active compounds read low 0.943 | S. cerevisiae deletion strains, locus YOR290C, strain snf2, active compounds read low 1 | S. cerevisiae deletion strains, locus YOR316C, strain cot1, active compounds read low 1.02 | S. cerevisiae deletion strains, locus YPL051W, strain arl3, active compounds read low 1.03 | S. cerevisiae deletion strains, locus YPL078C, strain atp4, active compounds read low 0.989 | S. cerevisiae deletion strains, locus YPL106C, strain sse1, active compounds read low 1 | S. cerevisiae deletion strains, locus YPL240C, strain hsp82, active compounds read low 0.995 | S. cerevisiae deletion strains, locus YPL256C, strain CLN2, active compounds read low 0.968 | S. cerevisiae deletion strains, locus YPR119W, strain clb2, active compounds read low 1.01 | S. cerevisiae deletion strains, locus YPR141C, strain kar3, active compounds read low 1 | S. cerevisiae deletion strains, locus YPR163C, strain tif3, active compounds read low 1.01 | S. cerevisiae deletion strains, locus YPR167C, strain met16, active compounds read low 1 | S. cerevisiae deletion strains, strain wtn01, active compounds read low 0.984 | S. cerevisiae strains, strain wild type, active compounds read low 0.991
